Data taken from PubChem BioAssay (EPA / NIEHS).
Some structures have more than one record in an assay (separate samples or runs), and their calls can disagree. Calls of active or inactive are those of the source. Rule for the calls: active = hit-call score of the fitted dose curve at least 0.9, where 1 is the maximum; inactive = score below 0.9.

read-out: Monocyte Chemoattractant Protein-1 (MCP1), CCL2 (gene 6347); assay: BSK_3C_MCP1: BioMAP Diversity Plus: 3C Assay for Monocyte Chemoattractant Protein-1 (MCP1) Biomarker Activity (AID 2283017); conditions: primary human endothelial cells (HUVEC); actives raise or lower the signal
Protocol: BSK_3C is a cell-based, multiplexed-readout assay that uses umbilical vein endothelium, a human vascular primary cell, with measurements taken at 24 hours after chemical dosing in a 96-well plate.BSK_3C_MCP1 is an assay component measured in the BSK_3C assay. It measures MCP-1 antibody related to regulation of gene expression using ELISA technology.Data from the assay component BSK_3C_MCP1 was analyzed into 1 assay endpoint. This assay endpoint, BSK_3C_MCP1, was analyzed with bidirectional fitting relative to DMSO as the negative control and baseline of activity. Using a type of binding reporter, gain or loss-of-signal activity can be used to understand changes in the signaling as they relate to the gene CCL2. Furthermore, this assay endpoint can be referred to as a primary readout, because this assay has produced multiple assay endpoints where this one serves a signaling function. To generalize the intended target to other relatable targets, this assay endpoint is annotated to the cytokine intended target family, where the subfamily is chemotactic factor.
The levels of cell surface (or secreted, indicated by the prefix "s") biomarker endpoints were measured by ELISA. Overt cytotoxicity to cells in confluent adherent cultures (all systems other than the BT system) was assessed by measuring total protein levels using sulforhodamine B (SRB) staining in parallel cultures at the time of biomarker measurements, indicated as SRB endpoints. For proliferation assays for adherent cell types, individual cell types are cultured at sub-confluence and relative cell numbers quantified by SRB staining at time points optimized for each system (48 h: 3C and CASM3C systems; 72 h: BT and HDF3CGF systems; 96 h: SAg system). SRB was performed by staining cells with 0.1% SRB after fixation with 10% TCA and reading wells at 560 nm.Viability and proliferation of PBMC (T cells) was quantified by Alamar Blue reduction for the SAg and BT systems. For PBMC viability (referred to as PBMC Cytotoxicity within the assay endpoint names), cells were plated (75,000/well in a 96-well plate) and then chemical samples added for 1 h before addition of activators, SEB and TSST-1 (20 ng/mL final concentration each). Cells were incubated for 90 h. Then, Alamar Blue (20 uL/well) (Invitrogen, Cat DAL1100) was added for 6 h, and the plates were read with a fluorescence microplate reader at 546/580 nm (excitation/emission). For PBMC proliferation, cells were plated and activated as above but incubated for only 16 h prior to addition of Alamar Blue. Plates were read after 6 h.

| SMILES | outcome | AC50 |
| --- | --- | --- |
| CC(c1cc(C(C)(C)C)cc(C(C)(C)C)c1O)c1cc(C(C)(C)C)cc(C(C)(C)C)c1O | inactive | – |
| C=CC(=O)OCCCCCCCC(C)C | inactive | – |
| CCCCCCCCCCCC(=O)N(C)CC(=O)O | inactive | – |
| CCCCCCC=O | inactive | – |
| CCCC(C)C(=O)OCC (stereo not given) | inactive | – |
| CCOC(=O)C1=NOC(c2ccccc2)(c2ccccc2)C1 | inactive | – |
| CC(Cl)COP(=O)(OCC(C)Cl)OCC(C)Cl (stereo not given) | inactive | – |
| Oc1c(Cl)cc(Cl)c(Cl)c1Cl | – | 30.7 µM (active) |
| CC1=CC=C(C(C)C)CC1 | inactive | – |
| CCCCCCCCC(CO)CCCCCC (stereo not given) | – | 5.93 µM (active) |
| CCCCCCOC(=O)CCCCC(=O)OCCCCCC | inactive | – |
| CCCCCC1=CCCC1=O | inactive | – |
| CC(C)CCCCCOC(=O)CS | inactive | – |
| CCCCCCCO | inactive | – |
| C=CC(=O)OCCCCCCOC(=O)C=C | – | 20 µM (active) |
| CC=C(C)C(C)=O | inactive | – |
| C[N+](C)(C)CCCNS(=O)(=O)C(F)(F)C(F)(F)C(F)(F)C(F)(F)C(F)(F)C(F)(F)C(F)(F)C(F)(F)F | inactive | 30 µM (active) |
| Nc1nc(N)nc(-c2ccccc2)n1 | inactive | – |
| Nc1cccc(N)n1 | inactive | – |

| SMILES | outcome | AC50 |
| --- | --- | --- |
| CCC1(C)C(=O)N(Cl)C(=O)N1Cl (stereo not given) | inactive | – |
| O=C(O)C(F)(F)C(F)(F)C(F)(F)C(F)(F)C(=O)O | inactive | – |
| Cc1ccc([N+](=O)[O-])cc1N | inactive | – |
| COC(OC)(C(=O)c1ccccc1)c1ccccc1 | inactive | – |
| C1CNCCN1 | inactive | – |
| C=CC(=O)NCOCCCC | inactive | – |
| CC(CCC(=O)O)(c1ccc(O)cc1)c1ccc(O)cc1 | inactive | – |
| CCOC(=O)C1=NN(c2ccc(Cl)cc2Cl)C(C)(C(=O)OCC)C1 (stereo not given) | inactive | – |
| Oc1ccc(/C=C/c2cc(O)cc(O)c2)cc1 | – | 20 µM (active) |
| CCN1CN(CC)CN(CC)C1 | inactive | – |
| CCc1cccc(C)c1N(C(=O)CS(=O)(=O)O)C(C)COC (stereo not given) | inactive | – |
| CCOC(=O)/C=C\C(=O)OCC | inactive | – |
| c1ccc2c(c1)[nH]c1ccccc12 | inactive | – |
| C=CC(=O)OCC(C)OCC(C)OCC(C)OC(=O)C=C (stereo not given) | – | 28.9 µM (active) |
| Oc1ccccc1Cc1ccccc1O | inactive | 1.72 µM (active) |
| CC/C=C\CCOC(=O)c1ccccc1O | – | 29.7 µM (active) |
| CCCCCCCCCCCC(C)=O | – | 31.3 µM (active) |
| CCCCC1C(=O)N(c2ccccc2)N(c2ccccc2)C1=O | inactive | – |
| CC(C)[N+](C)(CCOC(=O)C1c2ccccc2Oc2ccccc21)C(C)C | inactive | – |
